# Entries with a potency or affinity are not part of this list. Records with an inconclusive call do not appear. Activity calls are given as the source filed them.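 How the source made its calls, unless noted: active means signal-lowering compounds whose fitted half-maximal concentration is at or below twice the top tested dose in every run; inconclusive means runs disagree, flat 30 to 70% inhibition, or poor curve fit; inactive means the rest.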
# Experiment: cytotoxicity in IOSE-T80 ovarian epithelial cells, dose response, selectivity assay for PAX8 inhibitor project, cell-based, cherry-pick (AID 687032;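 active means fitted half-maximal concentration for viability loss no higher than twice the top valid dose, in every repeat run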;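 further: cells exposed to compound for 96 h before reading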)
# Settings: CellTiterGlo ATP luminescence, 96 h; series mostly up to 35 µM
row,Structure (SMILES),outcome
1,COc1ccccc1-c1ccc2c(c1)[C@H]1[C@H](CCN1S(=O)(=O)c1ccccc1F)[C@H](CO)N2,inactive
2,COc1ccccc1-c1ccc2c(c1)O[C@H](CN(C)Cc1ccc3c(c1)OCO3)[C@H](C)CN([C@@H](C)CO)S2(=O)=O,inactive
3,COc1ccc(S(=O)(=O)N2CCCCN3[C@H](C2)[C@H](c2ccc(C#CC(C)C)cc2)[C@@H]3CO)cc1,inactive
4,C[C@@H]1CCCCO[C@H](CN(C)CC2CCCCC2)[C@H](C)CN([C@H](C)CO)C(=O)c2cc(NS(=O)(=O)c3ccc(Cl)cc3)ccc2O1,inactive
5,COc1ccc(S(=O)(=O)N(C)C[C@H]2Oc3ccc(NC(=O)Nc4ccc(C(F)(F)F)cc4)cc3CC(=O)N([C@H](C)CO)C[C@@H]2C)cc1,inactive
6,COc1ccc(S(=O)(=O)N2CCCCN3[C@H](C2)[C@@H](c2ccc(C#CC(C)C)cc2)[C@@H]3CO)cc1,inactive
7,COc1ccc(NC(=O)Nc2ccc3c(c2)CC(=O)N([C@@H](C)CO)C[C@@H](C)[C@@H](CN(C)Cc2ccc(Oc4ccccc4)cc2)O3)cc1,inactive
8,C[C@@H]1CCCCO[C@H](CN(C)Cc2ccc(Cl)c(Cl)c2)[C@@H](C)CN([C@@H](C)CO)C(=O)c2cc(NS(=O)(=O)c3ccc(Cl)cc3)ccc2O1,inactive
9,C[C@H](CO)N1C[C@H](C)[C@@H](CN(C)C(=O)Nc2ccc(F)cc2)OCc2ccccc2-c2c(n(C)c3ccccc23)C1=O,inactive
10,C[C@H](CO)N1C[C@H](C)[C@H](CN(C)C(=O)NC2CCCCC2)Oc2cc(C#Cc3ccc(F)cc3)ccc2S1(=O)=O,inactive
11,C[C@H]1CCCCO[C@H](CN(C)S(=O)(=O)c2ccc(Cl)cc2)[C@@H](C)CN([C@@H](C)CO)C(=O)c2cc(NS(=O)(=O)c3ccc(Cl)cc3)ccc2O1,inactive
12,C[C@@H]1CCCCO[C@H](CN(C)C(=O)Nc2ccc(C(F)(F)F)cc2)[C@H](C)CN([C@@H](C)CO)C(=O)c2cc(NS(=O)(=O)c3ccc(Cl)cc3)ccc2O1,inactive
13,C[C@H](CO)N1C[C@H](C)[C@@H](CN(C)Cc2ccc(Cl)c(Cl)c2)OCCCC[C@H](C)Oc2ccc(NC(=O)Nc3ccccc3)cc2C1=O,inactive
14,C[C@@H]1CN([C@@H](C)CO)C(=O)c2cc(NC(=O)c3ccccc3)ccc2O[C@@H](C)CCCCO[C@H]1CN(C)Cc1ccc(C(F)(F)F)cc1,inactive
15,Cc1ccc(S(=O)(=O)Nc2ccc3c(c2)C(=O)N([C@H](C)CO)C[C@H](C)[C@H](CN(C)C(=O)c2ccccc2)OCCCC[C@H](C)O3)cc1,inactive

# Experiment: inhibitors of CMV-promoter luciferase reporter, dose response, counter-screen for Pax8 inhibitor project, cell-based, HEK293, luminescence, dry powder (AID 743020);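 further: HEK293 cells stably expressing the CMV luciferase reporter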
# Settings: SteadyGlo luminescence, 24 h; series mostly up to 35 µM
row,Structure (SMILES),outcome
1,C[C@H]1CCCCO[C@H](CN(C)Cc2ccc(Cl)c(Cl)c2)[C@@H](C)CN([C@@H](C)CO)C(=O)c2cc(NC(=O)Nc3ccc(F)cc3)ccc2O1,inactive
2,C[C@@H]1CN([C@@H](C)CO)C(=O)c2c(c3ccccc3n2C)-c2ccccc2CO[C@H]1CN(C)C(=O)Nc1ccc2c(c1)OCO2,inactive
3,C[C@@H]1CCCCO[C@H](CN(C)Cc2ccc(C(F)(F)F)cc2)[C@H](C)CN([C@@H](C)CO)C(=O)c2cc(NC(=O)Nc3ccc(F)cc3)ccc2O1,inactive
4,C[C@H](CO)N1C[C@H](C)[C@H](CN(C)S(=O)(=O)c2cccs2)OCCCC[C@H](C)Oc2ccc(NC(=O)NC3CCCCC3)cc2C1=O,inactive
5,C[C@H]1CCCCO[C@@H](CN(C)S(=O)(=O)c2cccs2)[C@@H](C)CN([C@@H](C)CO)C(=O)c2cc(NC(=O)NC3CCCCC3)ccc2O1,inactive
6,C[C@@H]1CN([C@H](C)CO)C(=O)c2cc(NS(=O)(=O)c3ccc(F)cc3)ccc2O[C@@H]1CN(C)Cc1ccc(C(F)(F)F)cc1,inactive
7,C[C@@H]1CCCCO[C@H](CN(C)C(=O)Cc2ccccc2)[C@H](C)CN([C@@H](C)CO)C(=O)c2cc(NC(=O)Nc3ccc(C(F)(F)F)cc3)ccc2O1,inactive
8,C[C@H](CO)N1C[C@H](C)[C@@H](CN(C)C(=O)NC2CCCCC2)Oc2cc(C#Cc3ccc(F)cc3)ccc2S1(=O)=O,inactive
9,C[C@@H]1CCCCO[C@H](CN(C)C)[C@H](C)CN([C@H](C)CO)C(=O)c2cc(NC(=O)Nc3cccc4ccccc34)ccc2O1,inactive
10,C[C@@H]1CCCCO[C@@H](CN(C)S(=O)(=O)c2ccc(Cl)cc2)[C@H](C)CN([C@@H](C)CO)C(=O)c2cc(NS(=O)(=O)c3ccc(Cl)cc3)ccc2O1,inactive
11,C[C@H](CO)N1C[C@H](C)[C@@H](CN(C)Cc2ccc(Oc3ccccc3)cc2)OCc2ccccc2-c2c(n(C)c3ccccc23)C1=O,inactive
12,C[C@@H]1CN([C@@H](C)CO)C(=O)c2cc(NC(=O)Nc3ccc4c(c3)OCO4)ccc2O[C@@H]1CN(C)C(=O)Nc1ccc(C(F)(F)F)cc1,inactive
13,C[C@@H]1CN([C@@H](C)CO)C(=O)c2cc(NS(=O)(=O)c3ccccc3)ccc2O[C@@H](C)CCCCO[C@@H]1CN(C)Cc1ccc(C(F)(F)F)cc1,inactive
14,C[C@@H]1CN([C@@H](C)CO)C(=O)Cc2cc(NC(=O)Nc3ccc(C(F)(F)F)cc3)ccc2O[C@H]1CN(C)S(=O)(=O)c1ccc(F)cc1,inactive
15,C[C@@H]1CCCCO[C@H](CN(C)Cc2ccc(C(F)(F)F)cc2)[C@H](C)CN([C@H](C)CO)C(=O)c2cc(NC(=O)Nc3ccc(F)cc3)ccc2O1,inactive
16,CN1c2ccc(C#Cc3cccnc3)cc2[C@@H]2[C@@H](CCN2C(=O)Cc2cccnc2)[C@@H]1CO,inactive
17,COc1ccc(NC(=O)Nc2ccc3c(c2)C(=O)N([C@@H](C)CO)C[C@@H](C)[C@@H](CN(C)Cc2ccc(C(F)(F)F)cc2)OCCCC[C@@H](C)O3)cc1,inactive
18,O=C(Nc1ccc(C(F)(F)F)cc1)N1C[C@@H]2N[C@H](C1)C2c1ccc(-c2ccccc2)cc1 (stereo not given in full),inactive
19,C[C@H]1CN([C@@H](C)CO)C(=O)CCCn2nncc2CO[C@@H]1CN(C)C(=O)Nc1ccc(-c2cccs2)cc1,inactive
20,CCCN(C)C[C@H]1OCCCC[C@@H](C)Oc2ccc(NC(=O)c3ccccc3)cc2C(=O)N([C@H](C)CO)C[C@H]1C,inactive

row,Structure (SMILES),outcome
1,CC(C)CC#Cc1ccc2c(c1)O[C@@H](CN(C)Cc1ccncc1)[C@H](C)CN([C@@H](C)CO)S2(=O)=O,inactive
2,C[C@@H]1CN([C@H](C)CO)C(=O)c2cc(NC(=O)Nc3ccc(F)cc3)ccc2O[C@@H](C)CCCCO[C@H]1CN(C)C(=O)Nc1ccc(F)cc1,inactive
3,Cc1ccc(S(=O)(=O)N(C)C[C@H]2OCCCC[C@@H](C)Oc3ccc(NS(=O)(=O)c4ccc(F)cc4)cc3C(=O)N([C@@H](C)CO)C[C@H]2C)cc1,inactive
4,C[C@H]1CCCCO[C@@H](CN(C)C)[C@@H](C)CN([C@@H](C)CO)C(=O)c2cc(NC(=O)Nc3ccc(C(F)(F)F)cc3)ccc2O1,inactive
5,Cc1ccc(S(=O)(=O)Nc2ccc3c(c2)C(=O)N([C@@H](C)CO)C[C@@H](C)[C@@H](CN(C)Cc2ccc(C(F)(F)F)cc2)OCCCC[C@@H](C)O3)cc1,inactive
6,COc1ccccc1-c1ccc2c(c1)[C@H]1[C@H](CCN1S(=O)(=O)c1ccccc1F)[C@H](CO)N2,inactive
7,COc1ccccc1-c1ccc2c(c1)O[C@H](CN(C)Cc1ccc3c(c1)OCO3)[C@H](C)CN([C@@H](C)CO)S2(=O)=O,inactive
8,COc1ccc(S(=O)(=O)N2CCCCN3[C@H](C2)[C@H](c2ccc(C#CC(C)C)cc2)[C@@H]3CO)cc1,inactive
9,C[C@@H]1CCCCO[C@H](CN(C)CC2CCCCC2)[C@H](C)CN([C@H](C)CO)C(=O)c2cc(NS(=O)(=O)c3ccc(Cl)cc3)ccc2O1,inactive
10,COc1ccc(S(=O)(=O)N(C)C[C@H]2Oc3ccc(NC(=O)Nc4ccc(C(F)(F)F)cc4)cc3CC(=O)N([C@H](C)CO)C[C@@H]2C)cc1,inactive
11,COc1ccc(S(=O)(=O)N2CCCCN3[C@H](C2)[C@@H](c2ccc(C#CC(C)C)cc2)[C@@H]3CO)cc1,inactive
12,COc1ccc(NC(=O)Nc2ccc3c(c2)CC(=O)N([C@@H](C)CO)C[C@@H](C)[C@@H](CN(C)Cc2ccc(Oc4ccccc4)cc2)O3)cc1,inactive
13,C[C@@H]1CCCCO[C@H](CN(C)Cc2ccc(Cl)c(Cl)c2)[C@@H](C)CN([C@@H](C)CO)C(=O)c2cc(NS(=O)(=O)c3ccc(Cl)cc3)ccc2O1,inactive
14,C[C@H](CO)N1C[C@H](C)[C@@H](CN(C)C(=O)Nc2ccc(F)cc2)OCc2ccccc2-c2c(n(C)c3ccccc23)C1=O,inactive
15,C[C@H](CO)N1C[C@H](C)[C@H](CN(C)C(=O)NC2CCCCC2)Oc2cc(C#Cc3ccc(F)cc3)ccc2S1(=O)=O,inactive
16,C[C@H]1CCCCO[C@H](CN(C)S(=O)(=O)c2ccc(Cl)cc2)[C@@H](C)CN([C@@H](C)CO)C(=O)c2cc(NS(=O)(=O)c3ccc(Cl)cc3)ccc2O1,inactive
17,C[C@@H]1CCCCO[C@H](CN(C)C(=O)Nc2ccc(C(F)(F)F)cc2)[C@H](C)CN([C@@H](C)CO)C(=O)c2cc(NS(=O)(=O)c3ccc(Cl)cc3)ccc2O1,inactive
18,C[C@H](CO)N1C[C@H](C)[C@@H](CN(C)Cc2ccc(Cl)c(Cl)c2)OCCCC[C@H](C)Oc2ccc(NC(=O)Nc3ccccc3)cc2C1=O,inactive
19,C[C@@H]1CN([C@@H](C)CO)C(=O)c2cc(NC(=O)c3ccccc3)ccc2O[C@@H](C)CCCCO[C@H]1CN(C)Cc1ccc(C(F)(F)F)cc1,inactive
20,Cc1ccc(S(=O)(=O)Nc2ccc3c(c2)C(=O)N([C@H](C)CO)C[C@H](C)[C@H](CN(C)C(=O)c2ccccc2)OCCCC[C@H](C)O3)cc1,inactive
